Screening results deposited in PubChem BioAssay by National Center for Advancing Translational Sciences (NCATS).
POLH inh: qHTS for Inhibitors of Polymerase Eta | DNA polymerase eta (Homo sapiens), Q9Y253 | recombinant Pol eta, fluorescent DNA replication assay | Potency, µM (doses to about 114 µM), without a hit: at the top dose activity change, negative = inhibition, usual class: inhibitors | actives 1.2% (n = 390,000) | AID 588591, 2011; note: potency is the fitted concentration of half-maximal effect; % is set by controls: 0 for no effect and ±100 for the full control effect
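Pol eta at 10 nM preincubated with compounds 15 min at room temperature; reaction started with fluorescent substrate (50 nM final) and read kinetically at 0 and 10 min.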
POLB inh: qHTS Assay for Inhibitors of DNA Polymerase Beta. Pol beta primer extension/strand displacement, fluorescence kinetic. Potency, µM (series often up to 114 µM), for inactives: at the top dose activity change, negative = inhibition, usual class: inhibitors. actives 1.3% (n = 340,000). AID 485314, 2010; note: potency is the fitted concentration of half-maximal effect; % is set by controls: 0 for no effect and ±100 for the full control effect
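Homogeneous kinetic assay of primer extension and strand displacement by 10 nM Pol beta, preincubated 15 min at room temperature with compound before 50 nM substrate (final) was added. Read at 0 and 10 min; four-parameter Hill fit.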
Pol kappa inh: qHTS for Inhibitors of Polymerase Kappa. purified Pol kappa, fluorescent DNA synthesis assay, 10 min. DNA polymerase kappa (Homo sapiens), Q9UBT6. actives 0.53% (n = 400,000). Potency, µM (top dose mostly 107 µM), for the others: top-dose activity, negative = inhibition, actives largely listed as inhibitors; note: potency is the fitted concentration of half-maximal effect; % is set by controls: 0 for no effect and ±100 for the full control effect
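Kinetic fluorescence readout at 0 and 10 min followed reaction start with substrate at 50 nM final. Beforehand, enzyme (10 nM Pol kappa) stood 15 min with compound at room temperature; buffer-only wells were negative controls.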
FEN1 inhibitor: qHTS Assay for the Inhibitors of Human Flap endonuclease 1 (FEN1) | Potency, µM (series often up to 114 µM), inactives show top-dose activity change, negative = inhibition, most hits filed as inhibitors | P39748 | AID 588795, 2011 | actives 0.35% (n = 390,000) | Recombinant FEN1 flap cleavage, fluorescence, 15 min; note: potency is the fitted concentration of half-maximal effect; % is set by controls: 0 for no effect and ±100 for the full control effect; nearly all actives have a fitted effect of over 65% in size
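In this screen, 50 nM flap DNA substrate was added to 10 nM FEN1 pretreated with compound for 15 min at room temperature; cleavage was followed with reads at 0 and 15 min, and Hill fitting gave concentration–response parameters.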
Pol iota inh: qHTS for Inhibitors of Polymerase Iota. DNA polymerase iota (Homo sapiens), Q9UNA4. Pol iota fluorescent replication assay, 10 min. Potency, µM (top dose mostly 115 µM), for inactives: at the highest dose activity, negative = inhibition, hits mostly inhibitors. actives 1% (n = 390,000); note: potency is the fitted concentration of half-maximal effect
Target sequence (Q9UNA4 whole entry, looked up): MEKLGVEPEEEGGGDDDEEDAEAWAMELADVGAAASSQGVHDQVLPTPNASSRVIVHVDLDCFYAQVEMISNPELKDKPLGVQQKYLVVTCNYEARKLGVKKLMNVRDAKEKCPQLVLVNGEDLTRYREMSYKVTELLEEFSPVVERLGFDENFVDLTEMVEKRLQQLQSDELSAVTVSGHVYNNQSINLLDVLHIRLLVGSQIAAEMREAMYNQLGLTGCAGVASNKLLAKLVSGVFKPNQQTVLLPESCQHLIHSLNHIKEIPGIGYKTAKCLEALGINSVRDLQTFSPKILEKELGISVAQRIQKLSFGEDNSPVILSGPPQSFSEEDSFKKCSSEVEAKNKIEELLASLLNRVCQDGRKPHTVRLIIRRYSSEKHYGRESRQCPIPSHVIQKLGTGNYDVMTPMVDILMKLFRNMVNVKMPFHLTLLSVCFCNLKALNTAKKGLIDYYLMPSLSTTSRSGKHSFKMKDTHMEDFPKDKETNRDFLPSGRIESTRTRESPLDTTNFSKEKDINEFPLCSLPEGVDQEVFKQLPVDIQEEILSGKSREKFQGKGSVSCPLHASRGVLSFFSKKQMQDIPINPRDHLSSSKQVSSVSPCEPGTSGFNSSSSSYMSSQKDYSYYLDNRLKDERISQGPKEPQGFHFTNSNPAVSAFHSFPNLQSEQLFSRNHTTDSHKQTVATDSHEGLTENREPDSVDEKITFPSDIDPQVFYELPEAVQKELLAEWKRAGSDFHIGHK
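Pol iota at 10 nM preincubated 15 min with compounds at room temperature; reaction started with fluorescent substrate, 50 nM final. Fluorescence read kinetically at 0 and 10 min; buffer-only wells as negative control.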
PI5P4Ka inh: qHTS for Inhibitors of phosphatidylinositol 5-phosphate 4-kinase (PI5P4K). Phosphatidylinositol 5-phosphate 4-kinase type-2 alpha (Homo sapiens), P48426. PI5P4Kalpha enzyme, ADP-Glo luminescence, 60 min; stronger effect = lower value. max response, %. actives 1.2% (n = 330,000). AID 652105, 2013; active = max response of -50% or lower; inconclusive = between -30% and -50%; inactive = -30% or higher; note: value at the top dose of about 77 µM; % is set by controls: 0 for no effect and ±100 for the full control effect
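Quantitative HTS of the MLSMR library against PI5P4Kalpha with substrate. ATP added last at 5 microM final; room temperature, 60 minutes. Remaining ATP depleted, ADP converted and read as luminescence.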
* hit, by the source's call; ? = inconclusive; / = no result given; ! = not confirmed by another sample; [ ] = remark or other dose. Compounds with a hit are over-represented: about 2.8% of the library has one in this group of screens. Unless noted, calls come from the whole dose curve; as a rule, active = well fitted curve in the direction sought with a large enough effect; inconclusive = small, poorly fitted or top-dose-only effect, or another doubt; inactive = no such curve, though single readings can be large; an effect the other way counts as inactive or inconclusive.

SMILES	POLH inh	POLB inh	Pol kappa inh	FEN1 inhibitor	Pol iota inh	PI5P4Ka inh
N#CC1=C(N)OC2=C(CCC/C2=C/c2ccoc2)C1c1ccoc1 (centres undefined)	/	14µM*	/	/	/	/
O=C(Nc1ccccc1)c1cn2ccccc2n1	-8%	9%	-14%	-9%	-19%	-4
CN(CC(=O)Nc1ccc(OC(F)(F)F)cc1)C(=O)/C=C/c1cc2c(cc1[N+](=O)[O-])OCO2	-18%	/	-29%	-15%	38%	-2
O=C1c2c(O)cc(O)cc2O[C@H](c2ccc(O)c(O)c2)[C@H]1O	4%	3.2µM*	?	?	79µM*	-27
O=C(CCC1N=C2c3ccccc3N=C(SCc3ccccc3Cl)N2C1=O)NCc1cccs1 (centres undefined)	-19%	6%	-4%[60.1 µM]	-10%	24%	/
O=C(Nc1cccc([N+](=O)[O-])c1)c1ccc2ccccc2c1O	-3%	40µM*	-12%	14%	2%	0
Cc1cccc(/C(N)=N/OC(=O)c2cccc3ccccc23)c1	/	-10%	/	/	/	/
COc1cc(C)ccc1OCCOCCOc1ccccc1Br	?	13%	-39%	0%	-12%	-1
c1ccc2c(N3CCOCC3)c3c(nc2c1)CCC3	-14%	-23%	1%	17%	48%	-1
Cc1ccc(CNC(=O)c2ccc(Cn3nc(C)c(Cl)c3C)o2)cc1	?	50µM*	-17%	5%	?	-1
CCn1c(SCc2nc3sc(C(=O)O)c(C)c3c(=O)[nH]2)nnc1-c1ccc(Cl)cc1	?	?	-22%	-7%	70%	-56*
Cc1cc(NS(=O)(=O)c2ccc(NC(=O)c3ccco3)cc2)nc(C)n1	?	-1%	-8%	-1%	-4%	0
O=C(Cc1nnc(NC(=O)c2ccccc2)s1)N/N=C/c1ccc(O)cc1	-22%	25µM*	-8%	-10%	?	-28
CCOC(=O)CSC1=C(C#N)C(=O)NC(c2ccc(OC)cc2)S1 (centres undefined)	-4%	-1%	-9%	1%	?	-63*
O=C(NCc1ccc2c(c1)OCO2)c1ccc(C2SCC(=O)N2Cc2ccco2)cc1 (centres undefined)	79µM*	-27%	-34%	13%	?	/
Cc1ccc(NC(=O)C2CCN(S(=O)(=O)c3ccc4c(c3)NC(=O)C(C)S4)CC2)c(Cl)c1 (centres undefined)	-17%	?	-14%	4%	16µM*	0
O=c1[nH]c(/C=C\c2cccc(Cl)c2)nc(O)c1[N+](=O)[O-]	?	1%	-5%	3%	?	?
Cc1ccc(-c2nc(SCC(=O)N(C)c3c(N)n(Cc4ccccc4)c(=O)[nH]c3=O)n[nH]2)cc1	-23%	89µM*	-3%	0%	31%	0
CCOc1cc(/C=C2\N=C(SCC)SC2=O)cc([N+](=O)[O-])c1OC(C)=O	45µM*	16µM*	?	?	?	-68*
Cc1cc2c(c(=O)o1)C1O[C@](c3ccsc3)(Cc3cc(C#N)ccc31)O2	/	10µM*	/	/	/	/
CN1CCN(CCC(=O)N/N=C/c2cc3c(cc2[N+](=O)[O-])OCO3)CC1	-10%	2%	-13%	-4%	4%	-4
CO[C@@H]1CN(C)C(=O)c2ccc(NS(=O)(=O)c3c(C)noc3C)cc2OC[C@@H](C)NC[C@@H]1C	/	/	/	/	/	0
COc1c2c(c(CCC(=O)O)c3c1C=CC(C)(C)O3)OC(C)(C)C=C2	18µM*	/	-29%	21%	?	1
COc1cccc(NS(=O)(=O)c2ccc3[nH]cc(C(=O)N4CCCC4)c(=O)c3c2)c1	-1%	?	-16%	5%	-5%	/
C#CCOCCOCCOCCNc1nc(N2CCN(C(=O)CCCCCCCCCCNC(=O)[C@H](CCCCN)n3cc(CCO)nn3)CC2)nc(N2CCN(C(=O)CCCCCCCCCCNC(=O)[C@H](CCCCN)n3cc(CCO)nn3)CC2)n1	?	/	-15%	79µM*	14%	-67*
SMILES	POLH inh	POLB inh	Pol kappa inh	FEN1 inhibitor	Pol iota inh	PI5P4Ka inh
CC(C)(C)NC(=O)C(c1cc2ccccc2o1)n1c(=O)c(-c2ccco2)nc2ccccc21 (centres undefined)	/	/	/	/	/	-58*
CCCCCCCC/C=C\CCCCCCCCCCCC(=O)O	/	/	11µM*	/	/	/
COc1cc(C(=O)NCC(c2ccco2)N2CCOCC2)cc(OC)c1OC (centres undefined)	1%	/	-8%	-8%	18%	-4
COc1ccccc1NS(=O)(=O)c1cc(NC(=O)CNC(=O)c2ccc(C)s2)ccc1Cl	?	19%	-28%	45µM*	79µM*	-1
CCCN1Cc2cccc(C(=O)Nc3cc(OC)cc(OC)c3)c2C1=O	-1%	7%	-13%	-5%	-28%[58.9 µM]	/
O=c1c2sc3ccccc3c2n(Cc2ccccc2F)c(=O)n1Cc1ccccc1	-8%	-18%	-7%	6%	7%	/
CCOC(=O)[C@@H](N)CS	/	/	-19%[60.1 µM]	/	/	/
Cc1ccc2nc(COc3ccccc3NC(=O)c3ccc(F)cc3)cc(=O)n2c1	-10%	?	-15%[60.1 µM]	16%	89µM*	/
CC(=Nc1ccccc1N)c1c(C)cc(=O)n(O)c1O	/	/	2%[60.1 µM]	/	/	/
CCCN(CCC)C(=O)Nc1cc(Cl)ccc1OC	-16%	3%	8%	-3%	-4%	5
COC(=O)C(Cc1c[nH]c2ccccc12)NC(=O)c1cc(-c2ccc(OC)c(OC)c2)oc1C (centres undefined)	?	-17%	-26%	79µM*	?	2
Cc1ccccc1NC(=O)CSc1nc2ccccc2c2nc(CCn3c(C)nc4ccccc43)nn12	-10%	-15%	-1%[60.1 µM]	-2%	16%	/
Cc1cccc(NC(=O)C(C)OC(=O)c2ccccc2NS(=O)(=O)c2cc(C)c(C)c([N+](=O)[O-])c2)c1 (centres undefined)	-23%	27%	-3%	-3%	42%	1
O=C(/C=C/c1ccccc1Cl)NC1CCCCC1	8%	-16%	2%	20%	-3%	-2
O=C1CC(c2ccc(O)cc2)Oc2cc(O)ccc21 (centres undefined)	-4%	/	-8%	11%	8%	-23
CCN1CCN(Cc2ccc(NC(=O)c3ccc(C)c(NC(=O)C(=O)c4c[nH]c5ccccc45)c3)cc2C(F)(F)F)CC1	-14%	6%	-6%	-26%	?	-77*!
CC1CCc2sc(C(=O)NC3CCCCC3)cc2C1 (centres undefined)	-5%	/	8%	-18%	9%	4
Cc1ccccc1NC(=S)NC(=O)/C=C/c1ccco1	18µM*	32µM*	?	79µM*	?	-58*
